Measured values from PubChem BioAssay.
For part of these data: Potency and affinity values are given separately. Calls of active or inactive are those of the source. Unless noted, no rule for the calls is given here.

How the values were obtained:
[1] = antimalarial activity against Dd2 strain (AID 2302;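 active = growth inhibition above 50% at the single 2 µM test dose, taken to imply half-maximal potency below 2 µM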;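 also: 0% = DMSO untreated growth and 100% = chloroquine plus artemisinin killed control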); details: P. falciparum Dd2 in RBCs, LDH growth readout, 72 h; at 2 µM; active compounds read high
[2] = human hepatoma cell viability loss – ATP luminescence, cytotoxicity control for P. falciparum antimalarial project, primary screen (AID 2303;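 active = inhibition above 50%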;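 also: 0% = DMSO wells and 100% = digitonin-killed cells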); details: HepG2 viability, 24-48 h, at 10 µM, active compounds read high
[3] = molecular target: L-lactate dehydrogenase (Plasmodium falciparum (isolate CDC / Honduras)) (UniProt Q27743); assay: PfLDH activity inhibition – cell lysate, 3D7 strain, counter-screen for P. falciparum growth inhibition project (AID 2304);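 also: 0% = vehicle and 100% = reference inhibitor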; details: P. falciparum 3D7 crude extract, LDH APAD/NBT absorbance; at 2 µM; active compounds read high
Sequence of L-lactate dehydrogenase (Plasmodium falciparum (isolate CDC / Honduras)) (Q27743 whole entry, looked up): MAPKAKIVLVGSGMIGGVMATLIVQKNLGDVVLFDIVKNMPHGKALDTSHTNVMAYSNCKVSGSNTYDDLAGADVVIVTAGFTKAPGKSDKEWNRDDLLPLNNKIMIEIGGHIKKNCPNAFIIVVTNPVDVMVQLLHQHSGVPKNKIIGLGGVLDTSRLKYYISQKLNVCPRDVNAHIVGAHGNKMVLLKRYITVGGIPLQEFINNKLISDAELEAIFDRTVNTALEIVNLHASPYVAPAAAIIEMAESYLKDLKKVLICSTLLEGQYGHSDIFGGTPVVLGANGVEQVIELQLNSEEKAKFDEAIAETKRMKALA

[4] = inhibition of 3D7 malaria parasite growth – strain 3D7 (AID 2306);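 also: 0% = DMSO wells and 100% = chloroquine plus artemisinin control wells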; details: P. falciparum 3D7 erythrocytic growth, LDH absorbance, 72 h; at 2 µM; active compounds read high
[5] = molecular target: Calcium-dependent protein kinase 1 (Plasmodium falciparum (isolate 3D7)) (UniProt P62344); assay: PfCDPK1 kinase inhibitors, biochemical, TCAMS library (AID 1159585; cut-off not given, nearly all actives have IC50 up to about 0.98 µM;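 also: inhibitors leave more ATP so luminescence rises with inhibition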); details: recombinant PfCDPK1, Kinase-Glo ATP depletion luminescence
Sequence of Calcium-dependent protein kinase 1 (Plasmodium falciparum (isolate 3D7)) (P62344 whole entry, looked up): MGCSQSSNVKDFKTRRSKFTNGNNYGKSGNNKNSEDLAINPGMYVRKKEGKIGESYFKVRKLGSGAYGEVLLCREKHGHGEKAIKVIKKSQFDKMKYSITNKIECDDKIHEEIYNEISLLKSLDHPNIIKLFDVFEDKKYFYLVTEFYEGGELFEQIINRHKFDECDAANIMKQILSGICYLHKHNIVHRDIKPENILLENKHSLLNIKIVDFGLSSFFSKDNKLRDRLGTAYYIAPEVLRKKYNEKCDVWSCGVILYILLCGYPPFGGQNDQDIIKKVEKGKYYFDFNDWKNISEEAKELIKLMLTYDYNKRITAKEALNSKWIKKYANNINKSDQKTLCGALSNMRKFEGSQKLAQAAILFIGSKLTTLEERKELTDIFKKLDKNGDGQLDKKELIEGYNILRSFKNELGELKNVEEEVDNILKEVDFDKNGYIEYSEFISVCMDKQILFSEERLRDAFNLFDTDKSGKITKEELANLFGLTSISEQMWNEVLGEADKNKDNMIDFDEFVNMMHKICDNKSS

[6] = molecular target: Plasmodium falciparum protein kinase 6 (PK6, PF3D7_1337100) (UniProt Q8IDW1); assay: PfPK6 kinase inhibitors, biochemical, TCAMS library (AID 1159586); details: recombinant PfPK6, Kinase-Glo ATP depletion luminescence
Sequence of Plasmodium falciparum protein kinase 6 (PK6, PF3D7_1337100) (Q8IDW1 1-305): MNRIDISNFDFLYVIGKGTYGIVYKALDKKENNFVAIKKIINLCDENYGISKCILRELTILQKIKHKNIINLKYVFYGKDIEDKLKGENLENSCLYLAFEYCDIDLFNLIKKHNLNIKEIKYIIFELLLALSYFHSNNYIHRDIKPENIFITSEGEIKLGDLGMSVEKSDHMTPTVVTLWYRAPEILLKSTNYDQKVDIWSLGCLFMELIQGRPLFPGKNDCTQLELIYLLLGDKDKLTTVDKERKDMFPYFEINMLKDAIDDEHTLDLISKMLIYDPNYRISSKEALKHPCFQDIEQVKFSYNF

[7] = molecular target: Protein kinase 7 (PK7), Plasmodium falciparum 3D7 (PF3D7_0213400) (UniProt Q7YTF7); assay: inhibition of Plasmodium PK7 catalytic activity – biochemical, TCAMS antimalarial set, Kinase-Glo luminescence (AID 1159587); details: recombinant PfPK7, Kinase-Glo ATP depletion luminescence
Sequence of Protein kinase 7 (PK7), Plasmodium falciparum 3D7 (PF3D7_0213400) (Q7YTF7 1-343): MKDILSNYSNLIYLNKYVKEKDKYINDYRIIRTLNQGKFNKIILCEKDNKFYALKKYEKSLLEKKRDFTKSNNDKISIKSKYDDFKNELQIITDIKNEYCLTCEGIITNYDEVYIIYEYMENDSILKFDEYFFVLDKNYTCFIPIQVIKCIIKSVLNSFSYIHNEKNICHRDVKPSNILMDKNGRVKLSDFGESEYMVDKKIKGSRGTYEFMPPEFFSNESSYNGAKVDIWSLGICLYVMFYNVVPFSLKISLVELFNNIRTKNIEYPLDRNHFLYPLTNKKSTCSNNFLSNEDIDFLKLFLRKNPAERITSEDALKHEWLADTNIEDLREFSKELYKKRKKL

[8] = molecular target: Calcium-dependent protein kinase 4 (Plasmodium falciparum (isolate 3D7)) (UniProt Q8IBS5); assay: PfCDPK4 kinase inhibitors, biochemical, TCAMS library (AID 1159588; cut-off not given, nearly all actives have IC50 up to about 0.91 µM); details: recombinant PfCDPK4, Kinase-Glo ATP depletion luminescence
Sequence of Calcium-dependent protein kinase 4 (Plasmodium falciparum (isolate 3D7)) (Q8IBS5 whole entry, looked up): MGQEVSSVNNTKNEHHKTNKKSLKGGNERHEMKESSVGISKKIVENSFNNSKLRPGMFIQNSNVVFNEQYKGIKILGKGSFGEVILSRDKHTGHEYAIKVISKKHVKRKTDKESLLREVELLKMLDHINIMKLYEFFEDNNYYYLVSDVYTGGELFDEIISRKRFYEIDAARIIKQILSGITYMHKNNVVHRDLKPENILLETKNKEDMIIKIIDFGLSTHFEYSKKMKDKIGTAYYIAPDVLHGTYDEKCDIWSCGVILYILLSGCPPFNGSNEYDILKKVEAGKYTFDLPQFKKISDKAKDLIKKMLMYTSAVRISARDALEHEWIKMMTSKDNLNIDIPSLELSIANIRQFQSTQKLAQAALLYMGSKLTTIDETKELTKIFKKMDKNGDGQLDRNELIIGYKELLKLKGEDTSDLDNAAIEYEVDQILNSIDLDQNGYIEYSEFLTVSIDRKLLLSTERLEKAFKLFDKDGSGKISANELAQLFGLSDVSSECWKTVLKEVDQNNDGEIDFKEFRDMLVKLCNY

Cc1cc2c3c(N)nc(N)nc3ccc2n1C(C)C
inactive: growth inhibition [1] 0% | inhibition [3] 2% | outcome [5] | outcome [6] | outcome [7] | outcome [8]
active: inhibition [2] 70% | growth inhibition [4] 93%

COc1cc(Cc2cnc(N)nc2N)ccc1Oc1ccc(N)cc1
inactive: growth inhibition [1] -1% | inhibition [2] 0% | inhibition [3] 6% | outcome [5] | outcome [6] | outcome [7] | outcome [8]
active: growth inhibition [4] 93%

COc1ccc(C(=O)CCC(=O)N(Cc2ccc(-c3ccc(CNCCc4ccc(S(C)(=O)=O)cc4)cn3)cc2)C2C[C@@H]3CC[C@H]2C3)cc1F (some centres undefined)
active: growth inhibition [4] 97%
inactive: growth inhibition [1] 34% | inhibition [2] 5% | inhibition [3] 0% | outcome [5] | outcome [6] | outcome [7] | outcome [8]

N#Cc1ccc(N2C[C@@H](OCc3ccccc3)C[C@H]2C(=O)NCCC(c2ccccc2)c2ccccc2)c2ccccc12
inactive: inhibition [2] 11% | inhibition [3] -6% | outcome [5] | outcome [6] | outcome [7] | outcome [8]
active: growth inhibition [1] 96% | growth inhibition [4] 93%

CCC(CC(C)C(=O)O)=C(c1ccccc1)c1ccccc1 (centres undefined)
active: growth inhibition [4] 98%
inactive: growth inhibition [1] 1% | inhibition [2] 12% | inhibition [3] 5% | outcome [5] | outcome [6] | outcome [7] | outcome [8]

Cc1ccc(Nc2nc(NN=Cc3ccc(-c4ccc([N+](=O)[O-])cc4)o3)nc(N3CCOCC3)n2)cc1Cl
active: growth inhibition [4] 95%
inactive: growth inhibition [1] 47% | inhibition [2] 12% | inhibition [3] -1% | outcome [5] | outcome [6] | outcome [7] | outcome [8]

Cc1cc(CNCCCCCCNCc2cccc([N+](=O)[O-])c2)ccc1O
active: growth inhibition [4] 90%
inactive: growth inhibition [1] -1% | inhibition [2] 13% | inhibition [3] -8% | outcome [5] | outcome [6] | outcome [7] | outcome [8]

O=C(c1ccccc1)N1COCC(CCN2CCC(N3CCCC3)CC2)(c2ccc(Cl)c(Cl)c2)C1 (centres undefined)
active: growth inhibition [4] 83%
inactive: growth inhibition [1] 9% | inhibition [2] 18% | inhibition [3] 0% | outcome [5] | outcome [6] | outcome [7] | outcome [8]

COc1ccc(NC(=O)Nc2cccc(-c3cccc(-c4nc5ccccc5[nH]4)c3)c2)cc1
inactive: growth inhibition [1] 41% | inhibition [2] 41% | inhibition [3] 3% | outcome [5] | outcome [6] | outcome [7] | outcome [8]
active: growth inhibition [4] 101%

Cc1nc2nc(N)nc(N)c2c(C)c1Cc1ccccc1Cl
active: inhibition [2] 63% | growth inhibition [4] 93%
inactive: growth inhibition [1] -2% | inhibition [3] -3% | outcome [5] | outcome [6] | outcome [7] | outcome [8]

CCCc1cc(Cc2cnc(N)nc2N)ccc1OCCCCCC(=O)O
active: growth inhibition [4] 97%
inactive: growth inhibition [1] -2% | inhibition [2] 3% | inhibition [3] 1% | outcome [5] | outcome [6] | outcome [7] | outcome [8]

COc1ccc(CC(=O)NC(CCCN2CCC(c3ccccc3)CC2)c2ccc(Cl)c(Cl)c2)cc1OC (centres undefined)
active: growth inhibition [1] 57% | growth inhibition [4] 82%
inactive: inhibition [2] 28% | inhibition [3] -7% | outcome [5] | outcome [6] | outcome [7] | outcome [8]

Cc1cn(CC(=O)Nc2cccc(-c3cccc(-c4nc5ccc(C(F)(F)F)cc5[nH]4)c3)c2)c(=O)[nH]c1=O
active: growth inhibition [1] 51% | growth inhibition [4] 92%
inactive: inhibition [2] 15% | inhibition [3] -1% | outcome [5] | outcome [6] | outcome [7] | outcome [8]

CN1CCN(CC(=O)Nc2ccc(-c3ccc(-c4nc5ccc(C(F)(F)F)cc5[nH]4)s3)cc2)CC1
active: growth inhibition [1] 73% | inhibition [2] 84% | growth inhibition [4] 102%
inactive: inhibition [3] 5% | outcome [5] | outcome [6] | outcome [7] | outcome [8]

CC[C@H](C)CNC(=O)c1cncc(-c2ccc(CN(C)C3CCN(C)CC3)cc2)c1
inactive: inhibition [2] -16% | inhibition [3] -2% | outcome [5] | outcome [6] | outcome [7] | outcome [8]
active: growth inhibition [1] 97% | growth inhibition [4] 101%

Nc1ncc(Cc2ccc3c(ccc4ccccc43)c2)c(N)n1
active: growth inhibition [4] 97%
inactive: growth inhibition [1] 3% | inhibition [2] 9% | inhibition [3] -5% | outcome [5] | outcome [6] | outcome [7] | outcome [8]

Cn1cncc1C(=O)Nc1cccc(-c2ccc(-c3nc4ccc(F)cc4[nH]3)cc2)c1
active: growth inhibition [4] 101%
inactive: growth inhibition [1] 31% | inhibition [2] -1% | inhibition [3] -2% | outcome [5] | outcome [6] | outcome [7] | outcome [8]

CC(C)(C)c1ccc2nc(-c3ccc(/C=C/C(=O)NCc4ccc(Cl)c(Cl)c4)cc3)[nH]c2c1
inactive: growth inhibition [1] 17% | inhibition [2] 41% | inhibition [3] 0% | outcome [5] | outcome [6] | outcome [7] | outcome [8]
active: growth inhibition [4] 97%
